For one assay, the system named is Dd2. Kind of assay: qHTS profiling for inhibitors of Plasmodium falciparum proliferation (AID 504749). Also: potency is read from the fitted curve at half-maximal effect. As to conditions: P. falciparum in erythrocytes, SYBR Green DNA, 72 h; series mostly up to 28.7 µM. Put shortly:
(§1)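 Quantitative HTS: compounds pinned into medium, infected erythrocytes added (0.3% parasitemia, 2.5% hematocrit), 72 h culture at 37 C under 5% CO2. Saponin/Triton lysis with SYBR Green I, overnight RT, then fluorescence read.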
In general terms: In qHTS, concentration-response curves come from the screen itself.

The next assay has as its system ECU. The description is as above. As to conditions: P. falciparum in erythrocytes, SYBR Green DNA, 72 h; series mostly up to 28.7 µM. Put shortly: as §1
The subject of the next assay is FAB9. The assay is described as above. As to conditions: P. falciparum in erythrocytes, SYBR Green DNA, 72 h; series mostly up to 28.7 µM. Put shortly:
as §1

For the next assay, the system named is GB4. The description is as above. As to conditions: P. falciparum in erythrocytes, SYBR Green DNA, 72 h; series mostly up to 28.7 µM. Put shortly:
as §1

The next assay deals with HB3. Described as above. Conditions: P. falciparum in erythrocytes, SYBR Green DNA, 72 h; series mostly up to 28.7 µM. Put shortly: as §1
The test system of another assay is ICS. The description is as above. As to conditions: P. falciparum in erythrocytes, SYBR Green DNA, 72 h; series mostly up to 28.7 µM. Put shortly: as §1
The subject of another assay is JCK. The description is as above. Conditions: P. falciparum in erythrocytes, SYBR Green DNA, 72 h; series mostly up to 28.7 µM. Put shortly:
as §1

A further assay deals with N140. The assay is described as above. As to conditions: P. falciparum in erythrocytes, SYBR Green DNA, 72 h; series mostly up to 28.7 µM. The gist of the method:
as §1

The next assay concerns P93_24. Described as above. As to conditions: P. falciparum in erythrocytes, SYBR Green DNA, 72 h; series mostly up to 28.7 µM. The gist of the method: as §1
The subject of another assay is P94_40. The description is as above. As to conditions: P. falciparum in erythrocytes, SYBR Green DNA, 72 h; series mostly up to 28.7 µM. Put shortly:
as §1

The subject of a further assay is PAD. The description is as above. Conditions: P. falciparum in erythrocytes, SYBR Green DNA, 72 h; series mostly up to 28.7 µM. The gist of the method: as §1
The test system of the next assay is PC15. The assay is described as above. Conditions: P. falciparum in erythrocytes, SYBR Green DNA, 72 h; series mostly up to 28.7 µM. The gist of the method: as §1
The next assay relates to PC26. The assay is described as above. As to conditions: P. falciparum in erythrocytes, SYBR Green DNA, 72 h; series mostly up to 28.7 µM. The gist of the method: as §1
Another assay deals with PC49. The description is as above. As to conditions: P. falciparum in erythrocytes, SYBR Green DNA, 72 h; series mostly up to 28.7 µM. Put shortly:
as §1

The test system of another assay is SC27B. Described as above. As to conditions: P. falciparum in erythrocytes, SYBR Green DNA, 72 h; series mostly up to 28.7 µM. The gist of the method:
as §1

The test system of another assay is TAB109. The assay is described as above. Conditions: P. falciparum in erythrocytes, SYBR Green DNA, 72 h; series mostly up to 28.7 µM. The gist of the method:
as §1

The subject of a further assay is TAB113. The assay is described as above. Conditions: P. falciparum in erythrocytes, SYBR Green DNA, 72 h; series mostly up to 28.7 µM. Put shortly: as §1
The test system of the next assay is TAB165. The description is as above. Conditions: P. falciparum in erythrocytes, SYBR Green DNA, 72 h; series mostly up to 28.7 µM. The gist of the method:
as §1

The test system of another assay is W2. The description is as above. Conditions: P. falciparum in erythrocytes, SYBR Green DNA, 72 h; series mostly up to 28.7 µM. Put shortly:
as §1

The subject of another assay is CRL-7250. Kind of assay: Cytotoxic Profiling of Annotated Libraries Using Quantitative High-Throughput Screening (AID 1296008). As to conditions: Five cell lines viability, CellTiter-Glo ATP luminescence, 48-72 h; max response: active compounds read low. The gist of the method: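 Compounds were pin-transferred onto cells and incubated 48 or 72 hr at 37 degree Celsius, 95% humidity. CellTiter-Glo was added, plates sat 10 min at room temperature, then ATP-coupled luminescence was imaged as the viability read-out.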

Records with an inconclusive call do not appear. The source made the active and inactive calls. Calls follow the shape of the dose curve; as a rule, active = well fitted inhibition curve with a large enough effect; inconclusive = small, poorly fitted or top-dose-only effect; inactive = flat fitted curve, though single readings scatter.
Also: nearly all actives have a fitted effect of over 60% in size.

Turning to `NS(=O)(=O)c1cc2c(cc1Cl)NC(C1CC3C=CC1C3)NS2(=O)=O` (stereo unspecified), the Potency entry with Dd2, with ECU, in the assay on FAB9, with GB4, with HB3 and in the assay with ICS was “inactive” in each case. Moreover, the Potency entry with JCK, in the assay on N140, with P93_24, in the assay on P94_40, with PAD and with PC15 was “inactive” throughout. For the same molecule, the Potency entry in the assay with PC26, in the assay with PC49, with SC27B, in the assay on TAB109, with TAB113 and in the assay with TAB165 was “inactive” throughout.
For the molecule `OCCN1CCN(CC/C=C2/c3ccccc3Sc3ccc(C(F)(F)F)cc32)CC1`, the Potency is 7.94 µM (active) in the assay with Dd2; 12.6 µM (active) with ECU; 6.75 µM (active) in the assay on GB4; 6.31 µM (active) in the assay on HB3; 6.31 µM (active) in the assay with ICS; 11.2 µM (active) in the assay with N140. For the same molecule, the Potency with P93_24 is 10 µM (active); with P94_40 it was 10 µM (active); with PAD, 10 µM (active); in the assay on PC15, 12.6 µM (active); with PC26 it was 6.75 µM (active); in the assay with SC27B it was 10 µM (active). Also, the Potency was 8.91 µM (active) in the assay on TAB109, 11.2 µM (active) in the assay with TAB113, 10 µM (active) with TAB165 and 1.9 µM (active) in the assay on W2.
`Cc1nc2ccccn2c(=O)c1CCN1CCC(C(=O)c2ccc(F)cc2)CC1`: the Potency result in the assay with ECU, in the assay with FAB9, with HB3, with JCK, in the assay with N140 and in the assay on PC26 was “inactive” each time. Moreover, the Potency result in the assay on SC27B and in the assay with TAB113 was “inactive” in each case. The values for the Potency in the assay with ICS and in the assay on W2 were 8.91 µM (active) and 6.01 µM (active), respectively.
As to `COc1ccc([C@@H]2Sc3ccccc3N(CCN(C)C)C(=O)[C@@H]2OC(C)=O)cc1`, the Potency result in the assay on Dd2, in the assay on ECU, in the assay on FAB9, in the assay with GB4, with HB3 and in the assay on ICS was “inactive” each time. In addition, the Potency result with N140, in the assay on P93_24, with P94_40, in the assay with PAD, with PC15 and in the assay on PC26 was “inactive” throughout. The Potency entry in the assay on PC49, in the assay on SC27B, in the assay with TAB109, in the assay on TAB113 and with TAB165 was “inactive” in each case. Besides, the Potency in the assay with JCK is 10 µM (active).
Regarding `CN(C)CC[C@@H](c1ccc(Br)cc1)c1ccccn1`, the Potency was 2.51 µM (active) with Dd2 and 0.849 µM (active) in the assay with W2. Besides, the Potency entry in the assay with ECU, in the assay on FAB9, with HB3, in the assay on PAD and with SC27B was “inactive” in each case.
As for `CN1C[C@H](C(=O)N[C@]2(C)O[C@@]3(O)[C@@H]4CCCN4C(=O)[C@H](Cc4ccccc4)N3C2=O)C[C@@H]2c3cccc4[nH]cc(c34)C[C@H]21`, the Potency is 6.01 µM (active) in the assay on GB4, 1.2 µM (active) with PC26 and 1.51 µM (active) with W2. In the assay with CRL-7250, the call was inactive.
Turning to `Fc1ccc(C(c2ccc(F)cc2)N2CCN(C/C=C/c3ccccc3)CC2)cc1`, the Potency in the assay with ECU was 11.2 µM (active); with HB3, 11.2 µM (active); in the assay with ICS, 8.91 µM (active); with N140, 11.2 µM (active); in the assay on P93_24, 8.91 µM (active); with TAB165, 11.2 µM (active).
On to `CCc1cccc(N(C)C(N)=Nc2cccc3ccccc23)c1`, for which the Potency is 3.16 µM (active) with Dd2; 7.94 µM (active) in the assay with ECU; 5.36 µM (active) in the assay with GB4; 2.82 µM (active) in the assay on ICS; 4.47 µM (active) in the assay with PAD; 5.01 µM (active) with PC15. Further, the Potency was 4.26 µM (active) with PC26 and 0.757 µM (active) in the assay with W2. Moreover, the Potency entry with FAB9 and with HB3 was “inactive” in each case.
Consider `CCN(CC)CCOCCOC(=O)C1(c2ccccc2)CCCC1`, for which the Potency with Dd2 is 2.51 µM (active); in the assay on ECU it was 11.2 µM (active); in the assay on GB4 it was 6.01 µM (active); in the assay with HB3, 12.6 µM (active); in the assay on ICS, 1.41 µM (active); with N140, 7.08 µM (active). Further, the Potency with P93_24 was 6.31 µM (active); with P94_40, 7.08 µM (active); in the assay on PAD, 8.91 µM (active); in the assay with PC15 it was 11.2 µM (active); with PC26 it was 12 µM (active); in the assay on PC49, 7.08 µM (active). For the same molecule, the Potency is 12.6 µM (active) in the assay with SC27B; 6.31 µM (active) in the assay with TAB109; 11.2 µM (active) in the assay with TAB113; 8.91 µM (active) in the assay with TAB165; 0.953 µM (active) with W2.
